# Measured values as given in PubChem BioAssay AID1981 (Southern Research Specialized Biocontainment Screening …, 2009).
# The whole screen tested about 2,200 compounds, of which about 480 (22%) were called active. Not all results are given here. Measured potencies and affinities stand elsewhere. A number with no mark means an inactive call. How the calls were made is not given here.
# Assay: S. Typhimurium GFP fluorescence modified counterscreen for PhoP regulon inhibitor project dose response (AID 1981);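 further: 0% = induced DMSO wells and 100% = uninduced wells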
# Details: 4 h; series mostly up to 150 µM; inhibition: at the top concentration
row,Compound,inhibition
1,COc1ccc(/C=C/C(=O)NCCc2nc3ccccc3[nH]2)cc1,8.18%
2,CCCCn1c(/N=C/c2c[nH]c3ccccc23)nc2ccccc21,15.1%
3,O=C1CCc2cc(S(=O)(=O)N3CCN(c4cccc(Cl)c4)CC3)ccc2N1,-2.32%
4,C=CCN(C(=O)c1cccc(S(=O)(=O)N2CCN(C)CC2)c1)c1nc(-c2ccccc2)cs1,-7.5%
5,O=C(CCC(=O)c1cccs1)OCC(=O)N1CCN(S(=O)(=O)c2ccccc2)CC1,-8.31%
6,O=C1c2ccccc2C(=O)N1CCCc1nc2ccccc2c(=O)n1Cc1ccco1,-21.1%
7,O=C(NCCc1cn2ccccc2n1)c1ccccc1F,2.71%
8,O=C(c1ccco1)[C@@H]1[C@@H]2C(=O)N(c3ccc(F)cc3)C(=O)[C@@H]2[C@H]2C=Cc3ccccc3N21,29.2%
9,Clc1ccc(-c2csc3ncnc(N4CCc5ccccc5C4)c23)cc1,-12.2%
10,CCCCN(C(=O)NC(=O)Nc1nc2ccc(OC)cc2s1)S(C)(=O)=O,17%
11,c1csc(C2Nc3ccccc3-c3nc4ccccc4n32)c1 (stereo not given),19.2%
12,c1ccc(CSc2snnc2-c2ccccc2)cc1,-3.35%
13,O=C(Cc1c[nH]c2ccccc12)N/N=C/c1ccc(F)cc1,-10.3%
14,O=c1[nH]c(NNC(=S)NCc2ccccc2)nc2c1C1(CCCCC1)Cc1ccccc1-2,0.42%
15,CN(C(=O)c1cccc(C#N)c1)c1nnc(-c2cnccn2)s1,-4.29%
16,COc1ccc(-c2ccccc2)cc1NCc1ccccc1C,-12.8%
17,CC(=O)Nc1cccc(-c2csc(Nc3cccc(C)n3)n2)c1,-15.6%
18,CCOC(=O)C1=C(C)NC(=O)NC1c1ccsc1 (stereo not given),1.33%
19,CCOC(=O)C(NC(=O)c1cccc(Cl)c1)(OCc1ccccc1)C(F)(F)F (stereo not given),0.14%
20,Cc1ccc(C(=O)N2CC3(C(C)C)CN(C(=O)c4ccc(C)cc4)CC(C(C)C)(C2)C3=O)cc1,-13.8%
21,CCn1c2ccccc2c2cc(/C=N/NC(=O)c3ccccc3)ccc21,20.8%
22,Cc1ccc(-n2c(C)cc(/C=N/NC(N)=S)c2C)cc1,14.2%
23,CCN(CC)S(=O)(=O)c1cccc(C(=O)NC(Cc2c[nH]c3ccccc23)c2nnc3n2CCC3)c1 (stereo not given),-22%
24,O=C(N/N=C/c1ccco1)c1cccc(S(=O)(=O)Nc2ccccc2Cl)c1,4.33%

row,Compound,inhibition
1,O=C(/C=C\c1ccco1)Nc1nc(-c2ccccc2)cs1,1.32%
2,COc1cccc(OC)c1C(=O)NC(=S)Nc1cc(-c2nc3ccccc3[nH]2)ccc1Cl,-22.6%
3,Cc1[nH]c2ccccc2c1/C=N/Nc1ccc(F)cc1F,13.6%
4,N#Cc1nc(-c2cccs2)oc1NCCCN1CCOCC1,9.92%
5,c1ccc(Nc2cc(Nc3ccccc3)[nH]n2)cc1,-0.38%
6,Oc1c(Br)cc(Br)cc1C=NCc1ccccc1,16.4%
7,Cc1ccc(-n2sc3ccccc3c2=O)cc1S(=O)(=O)N1CCCCC1,32.3%
8,Cc1ccc(C)c(-c2nc3ccc(N)cc3[nH]2)c1,15.5%
9,c1ccc(CCNc2nc3ccccc3s2)cc1,-7.07%
10,CC(=O)Nc1ccc(C(=O)N2CCN(C(=O)c3ccco3)CC2)cc1,0.79%
11,Cc1cccnc1N(C(=O)Nc1ccccc1)C1=NCC(C)(C)S1,2.03%
12,CN1C(=O)/C(=C/c2cccn2-c2ccc3ccccc3c2)C(=O)NC1=S,-0.34%
13,CCOc1cc(/C=C2/NC(=O)N(CC(=O)Nc3cccc(C)c3)C2=O)ccc1OC,-16.1%
14,COc1ccc(C(C)C)cc1S(=O)(=O)Nc1ccc(Cl)cn1,-22.6%
15,Cc1ccc2[nH]c3c(=O)n(CCc4cnc[nH]4)cnc3c2c1,4.47%
16,c1ccc(-n2cnc3cc(NCc4ccncc4)ccc32)cc1,0.09%
17,Cc1[nH]c2ccccc2c1C1=CCNCC1,3.1%
18,CCOC(=O)C1CCCN(C(=O)c2sc3nc(C)nc(N4CCOCC4)c3c2C)C1 (stereo not given),-11.8%
19,Cc1cc(C(=O)COC(=O)CNC(=O)c2ccco2)c(C)n1Cc1ccco1,-20%
20,CN(C)c1ccc(/C=N/c2cc(-c3ccccc3)nn2-c2ccccc2)cc1,-16.3%
21,Cc1ccc(N2C(=O)CC(n3ccnc3)C2=O)cc1C (stereo not given),3.87%
22,Cc1cc(NC(=O)c2cnn3cccnc23)no1,5.39%
23,COc1ccc(-c2cc(C(=O)Nc3cc(C)n(Cc4ccc(Cl)cc4)n3)no2)cc1OC,3.32%
24,O=C(NCCSCc1ccccc1)c1ccc(F)cc1,-11.2%

row,Compound,inhibition
1,COC(=O)CN1C(c2ccc(OC)cc2)=Nc2ccc(Cl)cc2C1c1ccccc1 (stereo not given),-9.48%
2,Cc1ccc(-c2cc(C(=O)Nc3nccs3)c3ccccc3n2)o1,37.3%
3,Nc1nc(N2CCN(C/C=C/c3ccccc3)CC2)nc2ccccc12,-3.63%
4,O=C(O)CCC(=O)NCC1OCCc2ccccc21 (stereo not given),3.15%
5,COc1c(/C=N/Nc2nc(N3CCCCC3)nc(N3CCCCC3)n2)cccc1[N+](=O)[O-],-6.83%
6,COC(=O)c1cn(C(=O)c2cccs2)c2ccccc12,-2.01%
7,Cc1nc2ccccn2c1C(=O)N/N=C/c1ccccc1[N+](=O)[O-],-3.37%
8,Cc1cc(/C=N\NC(=O)c2cccs2)c(C)n1-c1ccc2ncccc2c1,19.8%
9,CCOC(=O)C(NC(=O)CC)(Nc1ccc(C(O)(C(=O)OCC)C(F)(F)F)cc1C)C(F)(F)F (stereo not given),-14.8%
10,CN(C(=O)c1ccc2c(c1)OCO2)C1(C(=O)NC2CCCCC2)CCCCC1,-4.9%
11,O=C(CSc1nnc(Cc2ccccc2)o1)NCCc1ccccc1,-16.5%
12,Cc1ccc(CNc2oc(-c3cccs3)nc2C#N)cc1,-4.93%
13,COc1cccc2[nH]c3c(N4CCC(C)CC4)ncnc3c12,-13.9%
14,NCCCC[C@H]1CN=C(N)N1CCC12CC3CC(CC(C3)C1)C2,18.9%
15,COCC(=O)N=Nc1c(O)[nH]c2ccccc12,-15.3%
16,C(=N\N1CCN(C2c3ccccc3-c3ccccc32)CC1)/c1cccs1,1.11%
17,Cc1ccc(C(=O)Oc2ccc(C(=O)COC(=O)c3cnccn3)cc2)cc1,-14%
18,O=[N+]([O-])c1ccc(CNC2CCCc3ccccc32)cc1 (stereo not given),20.9%
19,COc1cc(C2Nc3cccc4cccc(c34)N2)cc(OC)c1O,-22.2%
20,CCOC(=O)CCCc1c[nH]c2ccccc12,-4.56%
21,COc1ccc(-n2c(C)cc(C(=O)Cn3nc(C(=O)O)c4ccccc4c3=O)c2C)cc1,-19.3%
22,NNc1nc2c(-c3cccc(C(F)(F)F)c3)nnn2c2ccccc12,17.3%
